Composite z-score and z-score data for 16 compounds are collected here from PubChem BioAssay.

Activity calls are given as the source filed them.

The nature of assay [1]: compounds binding Alexa647 anti-His antibody – biochemical, small-molecule microarray, 635 nm fluorescence, artefact control for SMM control protein annotation, primary screen (AID 1128).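 Note: score merges feature fluorescence with signal-to-noise for each printed compound spot.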 To be noted: higher = more signal.
In assay [2] the test system is Human papillomavirus type 1a E7 protein (residues 1-88). Description: HPV1a E7 small-molecule binders, primary screen, biochemical, small-molecule microarray, residues 1-88, 635 nm (AID 1129). The note with it: small-molecule microarray binding, fluorescence 635 nm; higher = more signal.
The target of assay [3] is Focal adhesion kinase 1 (Homo sapiens) (UniProt Q05397). Description: PTK2 protein binding on printed compound slides – biochemical, small-molecule microarray, 635/667 nm fluorescence, BSA, DTT, primary screen (AID 1130).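 Note: composite of spot emission at 667 nm and signal to noise over triplicate slides.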 To be noted: 635 nm fluorescence, higher = more signal.
The test system of assay [4] is Fibrinogen (Alexa647-labelled). Description: Alexa647-fibrinogen binding to printed small molecules – biochemical, small-molecule microarray, 635/667 nm fluorescence, artefact control for SMM control-protein annotation, profiling panel (AID 1131).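 Note: z-score merges 667 nm fluorescence with per-spot signal-to-noise over triplicate slides.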 The note with it: fibrinogen-A647 binding fluorescence, higher = more signal.
The target in assay [5] is Follistatin (Homo sapiens) (UniProt P19883). Description: FST protein binding to printed compounds – biochemical, small-molecule microarray, 635/667 nm fluorescence, primary screen (AID 1132). To be noted: 635 nm fluorescence, higher = more signal.
Assay [6] addresses Fibroblast growth factor 2 (Homo sapiens) (UniProt P09038). Description: basic fibroblast growth factor binding to printed compounds – biochemical, small-molecule microarray, 635/667 nm fluorescence, primary screen (AID 1133). To be noted: FGF2, fluorescence 635/667, higher = more signal.
The nature of assay [7]: JC-1 mitochondrial potential readout, lung cancer cells – cell-based, A549, JC-1 fluorescence, basal, 24 h, 100 nL, profiling panel (AID 1138).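 Note: A549 lung adenocarcinoma cells under basal conditions with no added stimulus; test concentration not given here.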 The note with it: higher = more signal.
Assay [8] relates to Lefty1. Description: Lefty1 protein binding to printed compounds – biochemical, small-molecule microarray, 635/667 nm fluorescence, primary screen (AID 1139). The note with it: fluorescence 635/667, higher = more signal.
Assay [9] deals with wheat germ agglutinin (Triticum aestivum), Alexa647-labelled. Description: Alexa647-WGA lectin binding to printed small molecules – biochemical, small-molecule microarray, 635/667 nm fluorescence, artefact control for SMM control-protein annotation, profiling panel (AID 1140).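 Note: score merges 667 nm feature emission with signal to noise over triplicate slides.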 The note with it: WGA-A647 binding, 635 nm fluorescence, higher = more signal.
Assay [10] concerns the target Luciferin 4-monooxygenase (Photinus pyralis) (UniProt P08659). Description: inhibition of purified Photinus pyralis luciferase – biochemical, luminescence, purified enzyme, 2006 set, primary screen (AID 1141).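 Note: cell-free assay with purified firefly luciferase at 100 ng per well in PBS; test concentration not given here.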 To be noted: purified firefly luciferase, SteadyGlo luminescence, 30 min; higher = more signal, called active from +8 up or from −8 down.

Chain of Fibroblast growth factor 2 (Homo sapiens) (P09038 whole entry, looked up): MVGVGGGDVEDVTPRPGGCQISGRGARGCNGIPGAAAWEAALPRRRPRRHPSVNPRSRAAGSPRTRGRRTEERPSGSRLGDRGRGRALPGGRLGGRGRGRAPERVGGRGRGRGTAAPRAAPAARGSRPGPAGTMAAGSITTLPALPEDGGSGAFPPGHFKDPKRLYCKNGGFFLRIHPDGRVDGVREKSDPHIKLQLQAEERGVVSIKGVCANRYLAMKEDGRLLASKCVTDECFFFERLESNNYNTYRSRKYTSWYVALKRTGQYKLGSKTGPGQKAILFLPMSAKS
Chain of Follistatin (Homo sapiens) (P19883 whole entry, looked up): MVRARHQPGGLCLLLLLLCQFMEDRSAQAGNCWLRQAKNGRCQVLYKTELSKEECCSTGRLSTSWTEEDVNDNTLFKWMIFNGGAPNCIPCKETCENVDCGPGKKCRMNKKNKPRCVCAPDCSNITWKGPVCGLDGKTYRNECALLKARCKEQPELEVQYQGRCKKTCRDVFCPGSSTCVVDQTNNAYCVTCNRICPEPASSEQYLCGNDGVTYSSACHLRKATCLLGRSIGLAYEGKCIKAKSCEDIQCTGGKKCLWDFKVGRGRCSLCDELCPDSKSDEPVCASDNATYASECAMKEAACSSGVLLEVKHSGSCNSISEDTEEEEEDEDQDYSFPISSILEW
Chain of Luciferin 4-monooxygenase (Photinus pyralis) (P08659 whole entry, looked up): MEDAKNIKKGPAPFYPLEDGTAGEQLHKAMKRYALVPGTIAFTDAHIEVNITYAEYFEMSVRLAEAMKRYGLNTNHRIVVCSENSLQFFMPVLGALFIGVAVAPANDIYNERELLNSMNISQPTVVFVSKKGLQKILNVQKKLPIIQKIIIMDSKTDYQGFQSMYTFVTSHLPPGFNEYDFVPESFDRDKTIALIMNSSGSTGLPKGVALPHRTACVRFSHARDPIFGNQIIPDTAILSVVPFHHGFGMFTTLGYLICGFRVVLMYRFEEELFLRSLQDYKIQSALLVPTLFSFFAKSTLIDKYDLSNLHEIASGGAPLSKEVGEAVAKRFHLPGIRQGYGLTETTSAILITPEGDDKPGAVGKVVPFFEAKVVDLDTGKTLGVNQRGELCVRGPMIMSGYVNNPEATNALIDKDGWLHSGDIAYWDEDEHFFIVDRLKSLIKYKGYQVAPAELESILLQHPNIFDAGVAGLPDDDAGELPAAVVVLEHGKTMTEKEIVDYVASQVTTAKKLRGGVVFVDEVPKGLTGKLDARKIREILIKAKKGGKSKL
Chain of Focal adhesion kinase 1 (Homo sapiens) (Q05397 whole entry, looked up): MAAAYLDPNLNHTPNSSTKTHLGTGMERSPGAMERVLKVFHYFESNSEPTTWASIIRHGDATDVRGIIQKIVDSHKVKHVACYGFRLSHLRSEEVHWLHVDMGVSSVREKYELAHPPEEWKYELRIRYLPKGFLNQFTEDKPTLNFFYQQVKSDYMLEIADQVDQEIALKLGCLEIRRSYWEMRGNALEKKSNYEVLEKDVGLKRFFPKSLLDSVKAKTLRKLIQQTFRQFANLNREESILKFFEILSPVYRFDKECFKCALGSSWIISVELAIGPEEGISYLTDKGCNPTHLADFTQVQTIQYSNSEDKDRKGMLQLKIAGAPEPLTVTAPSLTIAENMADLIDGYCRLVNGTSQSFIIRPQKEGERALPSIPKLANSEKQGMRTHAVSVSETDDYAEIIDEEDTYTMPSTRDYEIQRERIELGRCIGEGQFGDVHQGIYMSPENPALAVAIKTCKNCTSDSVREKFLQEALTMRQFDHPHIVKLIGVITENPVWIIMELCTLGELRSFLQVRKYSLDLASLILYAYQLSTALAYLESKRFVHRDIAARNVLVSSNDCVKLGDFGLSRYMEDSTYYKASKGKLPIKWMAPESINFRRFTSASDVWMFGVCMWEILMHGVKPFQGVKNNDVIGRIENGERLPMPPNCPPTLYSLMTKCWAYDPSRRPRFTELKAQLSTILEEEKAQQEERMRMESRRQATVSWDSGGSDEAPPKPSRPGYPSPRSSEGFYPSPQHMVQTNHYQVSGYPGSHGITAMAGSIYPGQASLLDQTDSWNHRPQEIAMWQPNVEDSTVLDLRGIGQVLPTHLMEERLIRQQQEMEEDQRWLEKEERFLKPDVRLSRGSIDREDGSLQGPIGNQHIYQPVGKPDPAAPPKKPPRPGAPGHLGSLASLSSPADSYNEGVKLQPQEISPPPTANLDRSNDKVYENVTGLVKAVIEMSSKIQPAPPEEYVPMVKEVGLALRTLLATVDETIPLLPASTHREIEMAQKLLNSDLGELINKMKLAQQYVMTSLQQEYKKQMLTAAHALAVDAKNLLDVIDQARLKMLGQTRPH

As for `CC(C)C[C@H]1NC(=O)[C@@H](C)NC(=O)[C@@]23C(=O)N[C@@H](Cc4ccccc4)C2[C@H](C)[C@@]2(C)O[C@H]2C3/C=C/C/C=C\CNC1=O` (stereo not given in full), the composite z-score was 1.35 in assay [1]; 0.633 in assay [2]; 0.82 in assay [3]; -0.212 in assay [4]; 0.746 in [5]; 0.238 in assay [6]. Also, the values for the composite z-score in assay [8] and in assay [9] were 0.754 and 0.532, respectively. The z-score was -0.0228 in assay [7] and -0.327 (inactive) in assay [10].
On to `C=CC[C@@]12N=C(c3ccc(OCCCO)cc3)O[C@@H]1c1ccccc1N(Cc1ccccc1)C2=O`, for which the composite z-score in [1] amounted to 2.52; in [2], 1.17; in [3], 0.986; in [4] it was 0.8; in [5] it was 1.55; in [6] it was 1.44. Moreover, the composite z-score was 1.55 in [8] and 1.04 in [9]. In addition, the z-score is -0.379 in assay [7] and -2.6 (inactive) in assay [10].
Take `CC(C)c1ccc(NN2C(C(O)C(C)C)C=CC3C(=O)N(c4ccccc4)C(=O)C32)cc1` (stereo not given): the composite z-score came out at 1.66 in assay [1]; 1.26 in assay [2]; 0.811 in assay [3]; 1.04 in assay [4]; 0.754 in assay [5]; 0.013 in assay [6]. Besides, the results for the composite z-score in [8] and in [9] were 0.172 and 1.12, respectively. Further, the z-score in assay [7] was -0.81; in [10], -1.73 (inactive).
With `O=C1N(CCS(=O)(=O)c2ccccc2)c2ccccc2[C@@H]2OC(c3ccc(OCCCO)cc3)=N[C@]12CCS(=O)(=O)c1ccccc1`, the composite z-score in assay [1] turned out to be 0.7; in assay [2], 1.2; in [3], 0.575; in [4] it was 0.922; in assay [5] it was 1.38; in assay [6], 1.5. The composite z-score is 0.553 in assay [8] and 0.465 in assay [9]. The values for the z-score in assay [7] and in assay [10] were -1.59 and -3.78 (inactive), respectively.
Turning to `COc1ccc(NN2C(C(O)c3cc(C(F)(F)F)cc(C(F)(F)F)c3)C=CC3C(=O)N(C4CCCCC4)C(=O)C32)cc1` (stereo not given), the composite z-score in assay [1] was 0.764; in assay [2] it was 1.1; in [3], 0.359; in assay [4] it was 0.895; in assay [5], 0.544; in [6] it was -0.0047. Also, the composite z-score in assay [8] was -0.364; in assay [9] it was 1.2. In addition, the figures for the z-score in assay [7] and in assay [10] were -0.822 and 0.36 (inactive), respectively.
For `CCCCCN1CC=CC23O[C@@H]4C=CCOC(=O)[C@@H]4[C@H]2C(=O)N(CCCCCO)[C@@H]3C1=O` (stereo not given in full), the composite z-score in [1] is 0.584; in [2], -0.465; in assay [3], 0.0875; in [4], -1.87; in assay [5] it was -0.232; in assay [6] it was -0.486. Also, the composite z-score was 0.604 in [8] and 0.0764 in assay [9]. In addition, the z-score in [7] is -0.465; in assay [10], 0.517 (inactive).
In the case of `C=CCOC(=O)[C@H]1[C@@H]2C(=O)O[C@@H](c3ccccc3)[C@@H](c3ccccc3)N2[C@@H](c2ccc(OCCOC(=O)[C@H]3C[C@H]4C(=O)NCC(=O)N4[C@H]3c3ccc(O)cc3)cc2)[C@]12C(=O)Nc1ccc(I)cc12`, the composite z-score in assay [1] amounted to 0.611; in assay [2], 0.956; in assay [3], 0.351; in assay [4] it was 0.843; in assay [5], 1.2; in assay [6], 1.53. Further, the composite z-score in assay [8] was determined as 0.971; in assay [9] it was 0.204. The z-score in [7] was -1.28; in [10], -0.8 (inactive).
As to `COc1ccccc1CN1C(=O)c2ccccc2[C@@H](C(=O)NCCCN(C)C)[C@@H]1c1ccc(CO)cc1`, the composite z-score in [1] was 0.802; in assay [2], 0.232; in assay [3], -0.492; in assay [4] it was -0.741; in assay [5] it was 0.104; in assay [6], 0.303. The composite z-score worked out at 0.409 in assay [8] and 0.131 in assay [9]. Further, the z-score in assay [7] was 2.1; in assay [10], 0.731 (inactive).
`CCCCC(=C=CC[C@@H](O)c1ccc(OCCO)cc1)C[C@@H](O)c1ccccn1`: the composite z-score is -0.0662 in assay [1]; 0.731 in assay [2]; 0.178 in assay [3]; 0.141 in assay [4]; 1.22 in assay [5]; 0.611 in assay [6]. Moreover, the composite z-score is 1.47 in assay [8] and -0.146 in assay [9]. Also, the results for the z-score in [7] and in [10] were 0.176 and -1.12 (inactive), respectively.
For `O=C1C2C=CC(C(O)c3cccs3)N(Nc3ccccc3)C2C(=O)N1c1ccccc1` (stereo not given), the composite z-score in [1] is -0.0476; in assay [2], -0.741; in assay [3], 0.948; in assay [4], 0.183; in [5] it was 0.761; in [6] it was -0.473. Further, the results for the composite z-score in assay [8] and in assay [9] were -0.289 and 0.253, respectively. Besides, the z-score was -0.4 in assay [7] and -0.802 (inactive) in assay [10].
As to `COc1ccc(NN2C(C(O)c3ccc(OC)cc3)C=CC3C(=O)N(C4CCCCC4)C(=O)C32)cc1` (stereo not given), the composite z-score in assay [1] was 0.679; in [2], 1.18; in assay [3], 0.349; in [4] it was 0.92; in assay [5], 0.977; in [6], -0.0659. Also, the composite z-score in assay [8] turned out to be 0.433; in assay [9] it was 0.701. The z-score in [7] is 0.017; in [10] it was 1.25 (inactive).
With `CN(C)CCCC[C@@H]1NC(=O)[C@@H]2C[C@H](C(=O)NCc3ccc(F)cc3)[C@H](c3ccc(O)cc3)N2C1=O`, the composite z-score in [1] was 0.0971; in [2], 0.0709; in assay [3] it was -0.103; in assay [4] it was 0.348; in assay [5], 1.45; in [6], 1.91. Further, the composite z-score in [8] is 0.748; in assay [9] it was -0.0665. The z-score is 0.0539 in assay [7] and 0.144 (inactive) in assay [10].
Take `O=C1C2C=CC(C(O)c3cccc(O)c3)N(Nc3ccccc3F)C2C(=O)N1c1ccccc1` (stereo not given): the composite z-score is 0.933 in assay [1]; 0.137 in assay [2]; 0.158 in [3]; 0.327 in [4]; 0.434 in assay [5]; -0.214 in assay [6]. The composite z-score was determined as 0.474 in assay [8] and 0.248 in [9]. Further, the z-score in [7] was -0.846; in assay [10] it was 0.883 (inactive).
For `CC(C)C[C@H]1NC(=O)[C@@]23C(=O)N[C@@H](Cc4ccccc4)C2[C@H](C)[C@@]2(C)O[C@H]2C3/C=C/C/C=C\CNC(=O)[C@@H]2CCCN2C1=O` (stereo not given in full), the composite z-score was -0.17 in [1]; -0.0447 in [2]; -0.171 in assay [3]; 0.789 in assay [4]; 0.614 in assay [5]; 0.829 in assay [6]. Moreover, the composite z-score in assay [8] came to 0.661; in assay [9], 0.032. The z-score in [7] was -0.0387; in [10], -0.575 (inactive).
For `COc1ccc([Si](C)(C)[C@H]2[C@H](CCn3cc([C@H](O)c4ccccc4)nn3)O[C@@]3(C(=O)N(C)c4c(Br)cc(C)cc43)[C@@H]2C)cc1`, the composite z-score in assay [1] was 0.523; in [2] it was -0.212; in assay [3] it was -0.472; in [4] it was -0.496; in assay [5] it was 1.5; in [6], 1.87. The composite z-score in assay [8] came out at 1.37; in assay [9], 0.343. The z-score in assay [7] is 0.134; in assay [10], -0.877 (inactive).
`CCOC(=O)C1=CC[C@@H](c2ccccc2)N(S(=O)(=O)C[Si](C)(C)C)[C@H]1c1ccccc1`: the composite z-score in [1] worked out at 1.07; in assay [2], 1.19; in assay [3] it was 0.656; in assay [4], 0.996; in [5], 1.21; in [6], 0.497. The composite z-score in [8] came to 0.562; in [9], 0.862. Further, the z-score in assay [7] is -1.48; in [10], 2.37 (inactive).
